# Inconclusive results are not listed. The source made the active and inactive calls. The calls were made as follows, unless noted: active = hit-call score of the fitted dose curve at least 0.9, where 1 is the maximum; inconclusive = response in the unintended direction; inactive = score below 0.9.
# What was measured:
# [1] = VALA_TUBIPS_Antagonist_TubuleLength: VALA Sciences human iPS-derived Endothelial Tubule Formation (TUBIPS) Antagonist Assay (AID 2284313)
# Outline: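 Cells grown 3 days with 10 ng/ml VEGF, then exposed to compounds in VEGF medium for another 3 days. After fixation, nuclear stain and CD31 immunofluorescence imaging gave mean total tubule length against 0.1% DMSO; suramin (100 uM) inhibition control.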
# [2] = VALA_MIGHUV2_CellCount: Viability Assessment in the VALA Sciences human Umbilical Vein Endothelial Cell Migration (MIGHUV) Assay, Area of Scratch Wound after Recovery (AID 2284314)
# Outline: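 Scratch-wounded HUVEC monolayers received test chemical within 30 min, 6-point concentration response in triplicate, 0.1 % DMSO vehicle. After 24 h wound recovery, fixed cells were Hoechst-stained and nuclei imaged; loss of signal versus DMSO indicates reduced viability.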
# [3] = VALA_MIGHUV2_WoundArea: VALA Sciences human Umbilical Vein Endothelial Cell Migration (MIGHUV) Assay, Area of Scratch Wound after Recovery (AID 2284316)
# Outline: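 HUVEC seeded at 9000 cells/well, scratched after 24 h; test chemical added within 30 min, 6-point concentration response in triplicate (0.1% DMSO vehicle). After 24 h wound recovery, cells fixed and Hoechst-stained nuclei in wound area imaged; Cytochalasin D reference control.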
# IYD (gene 389434) = assay: CCTE_GLTED_hIYD: CCTE's human Iodotyrosine Deiodinase (xIYD) Inhibition Assay, Great Lakes Toxicology and Ecology Division (GLTED) Lab (AID 2284317);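 also: cell-free human IYD enzyme made in baculovirus insect cells; iodide freed from monoiodotyrosine measured by cerium arsenite color change at 420 nm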
# Outline: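 First, recombinant human IYD (baculovirus-insect cells), MIT and chemical incubated 3 h. Next, iodide isolated on Dowex. Finally, Sandell-Kolthoff rate read at 420 nm, with platewise normalization to MNT and solvent controls.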
# [4] = CCTE_Deisenroth_5AR_NBTE_donor: CCTE's 5alpha-reductase NanoBRET Target Engagement Assay […], Deisenroth Lab (AID 2284319; active = hit-call score of the fitted dose curve at least 0.9, where 1 is the maximum; inactive = score below 0.9); settings: actives raise or lower the signal
# Outline: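 HEK293T cells were reverse transfected with an SRD5A2-NanoLuc vector for 20 h, exposed to test chemical (8 points, 10 nM - 29.9 uM) for 3 h, then testosterone tracer for 2 h more. Donor luminescence (460 nm) was read; bidirectional fit versus DMSO.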
# SRD5A2 (gene 6716) = assay: CCTE_Deisenroth_5AR_NBTE_ratio: CCTE's 5alpha-reductase NanoBRET Target Engagement Assay - Ratio, Deisenroth Lab (AID 2284322; active = hit-call score of the fitted dose curve at least 0.9, where 1 is the maximum; inactive = score below 0.9); settings: actives raise or lower the signal
# Outline: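 Reverse-transfect HEK293T with pNLF1-C-SRD5A2, express 20 h. Pre-incubate cells with chemical 3 h (8-point series, 10 nM - 29.9 uM, duplicate). Add testosterone tracer, 2 h more. Add substrate/inhibitor, read donor and acceptor emission.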
# [5] = VALA_TUBHUV_Antagonist_TubuleLength: VALA Sciences human Umbilical Vein Endothelial Tubule Formation (TUBHUV) Antagonism Assay (AID 2284325)
# Outline: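 HUVEC–HDF co-culture (1:3) pre-grown 3 days with 10 ng/ml VEGF, then 3 days with compound plus VEGF. Fixed, nuclear and CD31 stained; total tubule length by imaging versus 0.1% DMSO; suramin 100 uM positive control.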
# [6] = VALA_MIGHUV1_ScratchOnly_CellCount: Viability Assessment in the VALA Sciences human Umbilical Vein Endothelial Cell Migration (MIGHUV) Assay, Scratch Wound Inhibited Recovery (AID 2284327)
# Outline: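 HUVEC scratched after 24 h culture, chemical added within 30 min at 6 concentrations in triplicate (0.1% DMSO vehicle). After 24 h recovery, fixed cells were counted by Hoechst nuclear imaging in the wound area.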
# [7] = VALA_TUBIPS_Antagonist_CellCount: Viability Assessment in the VALA Sciences human iPS-derived Endothelial Tubule Formation (TUBIPS) Antagonism Assay (AID 2284335)
# [8] = VALA_MIGHUV1_ScratchOnly_WoundArea: VALA Sciences human Umbilical Vein Endothelial Cell Migration (MIGHUV) Assay, Area of Scratch Wound Inhibited Recovery (AID 2284336)
# Outline: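 HUVEC monolayers (9000 cells/well) were scratched after 24 h, dosed within 30 min (six concentrations, triplicate, 0.1% DMSO), allowed 24 h recovery, then fixed. Hoechst-stained nuclei in the wound imaged; cytochalasin D as reference.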
# [9] = VALA_TUBHUV_Agonist_TubuleLength: VALA Sciences human Umbilical Vein Endothelial Tubule Formation (TUBHUV) Agonism Assay (AID 2284337)
# Outline: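 HUVEC co-cultured with fibroblasts (1:3) 3 days in 10 ng/ml VEGF, then 3 days with compound plus VEGF; 0.1 % DMSO neutral control. Fixed, nuclear and CD31 stained; tubule length by fluorescence imaging.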
# [10] = VALA_TUBIPS_Agonist_CellCount: Viability Assessment in the VALA Sciences human iPS-derived Endothelial Tubule Formation (TUBIPS) Agonism Assay (AID 2284338)
# [11] = TAMU_PeakParms_SingleDonor1434_Asystole: Texas A&M University (TAMU) 1.5-hr Human Induced Pluripotent Stem Cell (iPSC)-derived Cardiomyocytes Calcium (Ca+2) Flux Assay for Cardiotoxicity: Asystole (quiescence of beating) (AID 2284328)
# Outline: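 Average Ca2+-flux peak frequency (beats/s) was recorded in single-donor iPSC-derived cardiomyocytes after 90 min exposure (0.2–100 uM final, 0.5% DMSO). Asystole POD set as EC95 against DMSO, no preprocessing.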
# [12] = CCTE_Mundy_HCI_iCellGluta_NOG_NeuriteLength: CCTE's Neurite Outgrowth Assay in iCellGluta cells for Neurite Length, Mundy Lab (AID 2284318)
# Outline: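 Automated high-content imaging of betaIII-tubulin (Alexa Fluor-488) and Hoechst-stained cells gave neurite length, normalized to the DMSO baseline.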
# [13] = CCTE_Deisenroth_DEVTOX-GLR_legacy_CellCount: (Legacy) Viability Assessment in CCTE's DevTox GLR-Endo Assay, Deisenroth Lab (AID 2284331; active = hit-call score of the fitted dose curve at least 0.9, where 1 is the maximum; inactive = score below 0.9); settings: actives raise or lower the signal
# Outline: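 RUES2-GLR human pluripotent cells were seeded 24 h, then differentiated 48 h with two compound doses at 24 h intervals (10-point, 1 nM - 200 uM). Fixed nuclei were imaged and counted; bidirectional fitting versus 0.2% DMSO.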
# [14] = IUF_NPC1_cytotoxicity_72hr: Cytotoxicity Assessment at 72 hours in the Leibniz Research Institute for Environmental Medicine (IUF) Neural Progenitor Cell Proliferation Assay (NPC1) (AID 2284332);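 also: rising LDH signal means more cytotoxicity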
# Outline: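 hNPC spheres (fetal brain, gestational week 16-19) grown under proliferative EGF/FGF conditions, pH 7.2-7.6, were treated continuously for 72 h. Cytotoxicity came from LDH-coupled resazurin fluorescence in each well's supernatant.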
# [15] = CCTE_Mundy_HCI_iCellGluta_NOG_NeuronCount: CCTE's Neurite Outgrowth Assay in iCellGluta cells for Neuron Count, Mundy Lab (AID 2284340);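 also: cells fixed about 48 h after compound addition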
# Outline: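 Neuron count read by automated high-content imaging of Hoechst 33342 and betaIII-tubulin/Alexa Fluor-488 labelling in human iPSC glutamatergic neurons. Activity fitted relative to DMSO.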
# [16] = system: SRY-box transcription factor 17 (SOX17) Protein Expression, Deisenroth Lab, SOX17 (gene 64321); assay: CCTE_Deisenroth_DEVTOX-GLR_legacy_Sox17: (Legacy) CCTE's DevTox GLR-Endo Assay Evaluation of SRY-box transcription factor 17 (SOX17) Protein Expression, Deisenroth Lab (AID 2284341; active = hit-call score of the fitted dose curve at least 0.9, where 1 is the maximum; inactive = score below 0.9); settings: actives raise or lower the signal
# Outline: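 Percent SOX17-positive cells, scored by high-content imaging as mean intensity exceeding pluripotent-control median by 5x BMAD, divided by cell count. Human RUES2-GLR endoderm differentiation, 48 h, two exposures 24 h apart, 1 nM–200 uM; DMSO-referenced bidirectional fitting.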
# [17] = CCTE_Deisenroth_5AR_NBTE_acceptor: CCTE's 5alpha-reductase NanoBRET Target Engagement Assay - Autofluorescence Screen, Deisenroth Lab (AID 2284321; active = hit-call score of the fitted dose curve at least 0.9, where 1 is the maximum; inactive = score below 0.9;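 also: compound fluorescence in the acceptor channel under 460 nm excitation flags autofluorescence artifacts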); settings: actives raise or lower the signal
# Outline: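 Autofluorescence counter-screen: chemicals at an assumed nominal 100 uM in DMSO were scanned in three independent runs with 460 nm excitation. Gain or loss of acceptor signal was fitted bidirectionally against DMSO.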
# [18] = system: Brachyury (BRA) Protein Expression, Deisenroth Lab, TBXT (gene 6862); assay: CCTE_Deisenroth_DEVTOX-GLR_legacy_Bra: (Legacy) CCTE's DevTox GLR-Endo Assay Evaluation of Brachyury (BRA) Protein Expression, Deisenroth Lab (AID 2284329; active = hit-call score of the fitted dose curve at least 0.9, where 1 is the maximum; inactive = score below 0.9)
# Outline: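 Human pluripotent RUES2-GLR line was exposed twice during 48 h differentiation to a 10-point series, 1 nM - 200 uM. Fraction of Bra-positive cells was scored by imaging against pluripotent baseline and fitted after 0.2% DMSO subtraction.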
structure (smiles),measurement,setting,value
CCCCC(CC)COC(=O)CC(C(=O)OCC(CC)CCCC)S(=O)(=O)O (configuration not stated),outcome,[1],inactive
same,AC50,[2],50 µM (active)
same,outcome,[3],inactive
same,AC50,IYD (gene 389434),41.5 µM (active)
same,AC50,[4],62.2 µM (active)
same,AC50,SRD5A2 (gene 6716),75.3 µM (active)
same,AC50,[5],73 µM (active)
same,AC50,[6],78.2 µM (active)
same,outcome,[7],inactive
same,AC50,[8],74.5 µM (active)
same,AC50,[9],14.9 µM (active)
same,AC50,[10],77.8 µM (active)
Cc1cc(NC(=O)C(=O)O)cc(C)c1Oc1ccc(O)c2c1CCC2,outcome,[1],inactive
same,outcome,[8],inactive
same,outcome,[10],inactive
CCOc1ccc2c(c1)C(C)=CC(C)(C)N2,outcome,[11],inactive
CC(=O)Oc1ccccc1C(=O)O,outcome,[12],inactive
same,outcome,[11],inactive
same,outcome,[13],inactive
same,outcome,[14],inactive
same,outcome,[15],inactive
same,outcome,[16],inactive
CCCCCCCCCCC,outcome,[4],inactive
same,outcome,[17],inactive
same,outcome,SRD5A2 (gene 6716),inactive
O=c1[nH]cc(F)c(=O)[nH]1,outcome,[11],inactive
same,AC50,[18],16.5 µM (active)
same,AC50,[13],5.95 µM (active)
same,AC50,[16],8.47 µM (active)
C[Si]1(C)O[Si](C)(C)O[Si](C)(C)O[Si](C)(C)O1,outcome,[12],inactive
same,outcome,[14],inactive
same,outcome,[15],inactive
COc1cc(S(=O)(=O)O)c(C)cc1N=Nc1c(O)ccc2cc(S(=O)(=O)O)ccc12,AC50,IYD (gene 389434),154 µM (active)
same,AC50,[4],24.8 µM (active)
same,outcome,[17],inactive
same,AC50,SRD5A2 (gene 6716),60.2 µM (active)
COc1cc(-c2nc(NC(=O)c3cc4cc(C)cc(C)c4n3CC(=O)O)sc2CCC2CCCCC2)c(OC)cc1Cl,outcome,[4],inactive
same,outcome,[17],inactive
same,AC50,SRD5A2 (gene 6716),26.3 µM (active)
O=c1c(O)c(-c2ccc(O)c(O)c2)oc2cc(O)cc(O)c12,outcome,[1],inactive
same,AC50,[4],26.7 µM (active)
same,AC50,[17],23.3 µM (active)
same,outcome,SRD5A2 (gene 6716),inactive
same,outcome,[7],inactive
same,outcome,[8],inactive
same,outcome,[9],inactive
OC[C@@H](O)[C@@H](O)[C@H](O)[C@H](O)CO,outcome,[1],inactive
same,outcome,[2],inactive
same,outcome,[3],inactive
same,outcome,[4],inactive
same,outcome,[17],inactive
same,outcome,SRD5A2 (gene 6716),inactive
same,outcome,[14],inactive
same,outcome,[7],inactive
same,outcome,[9],inactive
same,outcome,[10],inactive
CCCCOC(=O)CCCCCCCCC(=O)OCCCC,outcome,[4],inactive
same,outcome,[17],inactive
same,outcome,SRD5A2 (gene 6716),inactive
CC1=C(/C=C/C(C)=C/C=C/C(C)=C/CO)C(C)(C)CCC1,AC50,[18],67.5 µM (active)
same,AC50,[13],34.6 µM (active)
same,AC50,[16],33.5 µM (active)
Oc1ccc2ccccc2c1N=Nc1ccccc1,outcome,[2],inactive
same,outcome,[3],inactive
same,outcome,[4],inactive
same,outcome,[17],inactive
same,outcome,SRD5A2 (gene 6716),inactive
same,outcome,[6],inactive
same,outcome,[7],inactive
same,outcome,[8],inactive
same,outcome,[9],inactive
same,AC50,[10],31.9 µM (active)
CC=Cc1ccc(O)c(OC)c1,outcome,[4],inactive
same,outcome,[17],inactive
same,outcome,SRD5A2 (gene 6716),inactive
COc1cccc2c1C(=O)c1c(O)c3c(c(O)c1C2=O)C[C@@](O)(C(=O)CO)C[C@@H]3O[C@H]1C[C@H](N)[C@H](O)[C@H](C)O1,AC50,[18],7.41 µM (active)
same,AC50,[13],0.00843 µM (active)
same,AC50,[16],4.93 µM (active)
COC(=O)c1ccc(O)cc1,outcome,[1],inactive
same,outcome,[5],inactive
same,outcome,[11],inactive
same,outcome,[7],inactive
same,outcome,[10],inactive
C1CCC(SSC2CCCCC2)CC1,outcome,[4],inactive
same,outcome,[17],inactive
same,outcome,SRD5A2 (gene 6716),inactive
COc1ccc2c(c1)c(CC(=O)O)c(C)n2C(=O)c1ccc(Cl)cc1,AC50,[18],5.9 µM (active)
same,AC50,[13],10.2 µM (active)
same,AC50,[16],15.5 µM (active)
CCCc1cc(=O)[nH]c(=S)[nH]1,outcome,[1],inactive
same,outcome,[5],inactive
same,outcome,[11],inactive
same,outcome,[18],inactive
same,outcome,[13],inactive
same,outcome,[8],inactive
same,outcome,[9],inactive
same,outcome,[10],inactive
same,outcome,[16],inactive
COc1ccc(C)cc1N,outcome,[4],inactive
same,outcome,[17],inactive
same,outcome,SRD5A2 (gene 6716),inactive
O=C(O)CCCCC(=O)O,outcome,[11],inactive
